Assay outcomes deposited in PubChem by several laboratories.
Rows were chosen to be rich in hits. Some 27% of all compounds tested hit in one or more screens of this group.
CYP2C9 inhib = human CYP2C9 inhibition; 20% of 96,000 active; inhibition, % at 5 µM; P11712; CYP2C9 Supersomes, luciferin-H conversion, luminescence; AID 777;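 active = blocking of liver enzyme CYP2C9 beyond about 50% at 5 µM, limit read from the data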
Target sequence (P11712 whole entry, looked up): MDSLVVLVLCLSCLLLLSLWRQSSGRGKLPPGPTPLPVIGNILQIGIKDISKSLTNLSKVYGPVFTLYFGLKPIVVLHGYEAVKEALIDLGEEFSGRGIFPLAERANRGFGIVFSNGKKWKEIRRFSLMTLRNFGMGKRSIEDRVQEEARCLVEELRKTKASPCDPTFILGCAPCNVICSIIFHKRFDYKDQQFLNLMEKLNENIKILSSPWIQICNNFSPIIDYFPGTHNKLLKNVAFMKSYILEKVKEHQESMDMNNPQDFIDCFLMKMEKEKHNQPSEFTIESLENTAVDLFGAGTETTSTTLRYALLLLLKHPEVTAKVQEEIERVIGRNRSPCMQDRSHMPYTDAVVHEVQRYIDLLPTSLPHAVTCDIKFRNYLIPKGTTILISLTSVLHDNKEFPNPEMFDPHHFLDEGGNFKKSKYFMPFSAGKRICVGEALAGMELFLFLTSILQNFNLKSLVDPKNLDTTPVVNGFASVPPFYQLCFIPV
PTK2B oligo ant = Pyk2 (human) oligomerization antagonism; Q14289; 0.83% of 99,000 active; AID 1347419; z-score (the deposit names both 25 µM and 10 µM); Q293 cells, Pyk2 FERM NanoBiT luminescence; stronger effect = lower value;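 active = Z-score of -3 or lower, scaled per plate to the spread of control and sample wells; inactive = z-score above -3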;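 also: negative z-score means lost luminescence so less FERM oligomerization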
Cav3 T inh = human Cav3.2 channel inhibition, primary screen; 4% of 100,000 active; B-score at 10 µM; O95180; Cav3.2-expressing cells, Fluo-4 calcium fluorescence FDSS; stronger effect = lower value; AID 449739;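 active = single-dose well whose peak fluorescence ratio is a statistical outlier from its plate by either plate-standardised score or position-corrected B-score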
CYP2C9 act = activators of human CYP2C9; P11712; recombinant CYP2C9, luciferin-H conversion, luminescence; stronger effect = higher value; factor 1 = untreated enzyme, 0 = blocked; activation factor at 5 µM; 1.4% of 96,000 active; AID 1024;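 active = activation factor of 2 or more for CYP2C9 at a 5 µM dose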;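 also: 0 = sulfaphenazole-blocked wells and 1 = vehicle-only wells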
CYP2C19 act = increases human CYP2C19 enzyme activity; recombinant CYP2C19, luciferin-H EGE luminescence; stronger effect = higher value; 0 = fully inhibited enzyme, 1 = untreated enzyme; activation factor at 5 µM; 96,000 tested, under 10 active;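 active = activation factor of at least 2 at 5 µM in the primary screen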;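 also: 0 = wells with 2.5 mM tranylcypromine and 1 = vehicle-only wells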
CYP2C19 inhib = inhibitors of human CYP2C19; 21% of 96,000 active; P33261; AID 778; inhibition, % at 5 µM; CYP2C19 Supersomes, luciferin-H EGE luminescence, 30 min;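 active = CYP2C19 inhibition above a set limit at 5 µM in the primary screen, cut at about 50% in these data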;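 also: plate controls were negative control wells for no effect and 2.5 mM tranylcypromine positive control for full effect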
Numbers without * were called inactive.

Screening Cc1nnc(NC(=O)c2ccccc2Br)s1 returned CYP2C9 inhib 55.2*, PTK2B oligo ant -0.85, Cav3 T inh 1.06, CYP2C9 act 0.4, CYP2C19 act 0.9 and CYP2C19 inhib 5.4.
`CC(=O)N1CCCc2cc(S(=O)(=O)Nc3ccc4c(c3)OCO4)ccc21` gave CYP2C9 inhib 86.8*, PTK2B oligo ant 0.64, Cav3 T inh 0.261, CYP2C9 act 0.1, CYP2C19 act 0 and CYP2C19 inhib 98.6*.
For CN(C)c1nc(OCCNC(=O)COc2ccccc2Cl)nc(N(C)C)n1 the results were PTK2B oligo ant -0.12 and Cav3 T inh -0.188.
C=CCn1c(SCC(=O)N2CC(=O)Nc3ccccc32)nc2scc(-c3cccs3)c2c1=O was read as CYP2C9 inhib 83.0*, PTK2B oligo ant -2.11, Cav3 T inh -7.19*, CYP2C9 act 0.2, CYP2C19 act 0.4 and CYP2C19 inhib 62.6*.
For O=C(CCc1ccccc1)Nc1c(F)c(F)c(F)c(F)c1F the results were CYP2C9 inhib 17.9, PTK2B oligo ant 1.42, Cav3 T inh -1.52, CYP2C9 act 0.8, CYP2C19 act 0.7 and CYP2C19 inhib 26.1.
Screening CN(C)C(=O)C(=O)c1cccn1-c1ccccc1C#N returned CYP2C9 inhib -1.0, PTK2B oligo ant 0.35, Cav3 T inh 0.696, CYP2C9 act 1, CYP2C19 act 1 and CYP2C19 inhib -1.7.
For COc1ccc(C2C(C#N)=C(N)N3C(=C2C#N)Sc2ccccc23)cc1 (centres undefined) the results were CYP2C9 inhib 17.8, Cav3 T inh -0.711, CYP2C9 act 0.8, CYP2C19 act 0.9 and CYP2C19 inhib 7.7.
For CCOC(=O)N1CCC(n2c(SCC(=O)N3CCC(C)CC3)nc3ccccc3c2=O)CC1 the results were CYP2C9 inhib 59.9*, PTK2B oligo ant -1.1, Cav3 T inh -4.2, CYP2C9 act 0.4, CYP2C19 act 0.4 and CYP2C19 inhib 57.4*.
Screening COc1ccc2c(c1)c(=O)oc1cc(O)ccc12 returned Cav3 T inh 1.25.
For COC(=O)C1CCN(S(=O)(=O)c2ccc(OC)cc2)CC1 the results were CYP2C9 inhib -32.6, PTK2B oligo ant 1.32, Cav3 T inh 0.83, CYP2C9 act 1.3, CYP2C19 act 0.1 and CYP2C19 inhib 89.0*.
Screening O=C(Nc1ccccc1C(=O)NC(Cc1ccccc1)C(=O)NC1CCCCCC1)c1ccccc1 (centres undefined) returned CYP2C9 inhib 71.4*, PTK2B oligo ant -0.73, Cav3 T inh -5.33*, CYP2C9 act 0.3, CYP2C19 act 0.6 and CYP2C19 inhib 44.6.
Screening CCN1CCN(C(=O)c2cc3nc(-c4ccccc4)cc(C(F)(F)F)n3n2)CC1 returned CYP2C9 inhib 3.3, PTK2B oligo ant 0.3, Cav3 T inh 1.13, CYP2C9 act 1, CYP2C19 act 0.9 and CYP2C19 inhib 13.9.
S=C(NCc1ccccn1)Nc1ccc(Cl)cc1Cl was read as CYP2C9 inhib 3.6, PTK2B oligo ant -0.52, Cav3 T inh 0.136, CYP2C9 act 1, CYP2C19 act 0.3 and CYP2C19 inhib 65.8*.
Cc1ccc2c(c1)c1c(n2CC(O)Cn2nc(C)c(Br)c2C)CCCC1 (centres undefined) was read as CYP2C9 inhib 71.5*, PTK2B oligo ant -0.54, Cav3 T inh -1.23, CYP2C9 act 0.3, CYP2C19 act 0.4 and CYP2C19 inhib 64.1*.
For Cc1cc(O)c(C(C)C)cc1NC(=O)c1ccc(Cl)cc1 the results were CYP2C9 inhib 2.9, PTK2B oligo ant 0.06, Cav3 T inh -6.28*, CYP2C9 act 1, CYP2C19 act 0.5 and CYP2C19 inhib 49.2.
COc1ccc(N2CSC3=C(C#N)C(c4cc(OC)ccc4OC)CC(=O)N3C2)c(OC)c1 (centres undefined) was read as CYP2C9 inhib 52.9*, Cav3 T inh 0.664, CYP2C9 act 0.5, CYP2C19 act 1 and CYP2C19 inhib 1.4.
`COc1cc2c(cc1OC)C(c1cc3cc4c(cc3[nH]c1=O)OCO4)N(C(=O)C(C)C)CC2` (centres undefined) gave PTK2B oligo ant 0.16 and Cav3 T inh -0.207.
`COc1cccc2c(=O)n(CC(=O)N3CCCCC3)ccc12` gave CYP2C9 inhib -24.2, Cav3 T inh 0.136, CYP2C9 act 1.2, CYP2C19 act 0.7 and CYP2C19 inhib 25.5.
Screening Cc1ccc(-n2nc3c(c2NC(=O)c2c(-c4ccccc4Cl)noc2C)CS(=O)(=O)C3)c(C)c1 returned CYP2C9 inhib 79.1*, PTK2B oligo ant 0.84, CYP2C9 act 0.2, CYP2C19 act 0.5 and CYP2C19 inhib 51.7*.
Screening Cc1ccccc1-c1ccc(Nc2ccc(N3CCOCC3)cc2)nn1 returned CYP2C9 inhib 58.2*, PTK2B oligo ant 0.03, Cav3 T inh -0.0028, CYP2C9 act 0.4, CYP2C19 act 0.6 and CYP2C19 inhib 35.4.
O=C(Nc1ccc(Cl)c(Cl)c1)N1CCSCC1 was read as PTK2B oligo ant 1.81 and Cav3 T inh 0.0808.
`O=S(=O)(c1ccc2nc(COc3ccccc3)[nH]c2c1)N1CCOCC1` gave CYP2C9 inhib -7.8, PTK2B oligo ant 0.94, Cav3 T inh 0.39, CYP2C9 act 1.1, CYP2C19 act 1.2 and CYP2C19 inhib -19.3.
Cn1c(=O)c2c(nc(Oc3ccc(-c4ccccc4)cc3)n2C)n(C)c1=O was read as CYP2C9 inhib 4.7, PTK2B oligo ant 0.35, Cav3 T inh -2.66, CYP2C9 act 1, CYP2C19 act 1 and CYP2C19 inhib 1.0.
For COc1ccc(N/C(C)=C2/C(=O)C(=O)N(CCO)C2c2ccc(Br)cc2)cc1 (centres undefined) the results were CYP2C9 inhib 51.9*, PTK2B oligo ant -0.38, Cav3 T inh 0.536, CYP2C9 act 0.5, CYP2C19 act 0.4 and CYP2C19 inhib 59.6*.
For Cc1cccc(Nc2nc(N)nc(CN3CCN(Cc4ccc5c(c4)OCO5)CC3)n2)c1 the results were CYP2C9 inhib 9.1, PTK2B oligo ant -0.32, CYP2C9 act 0.9, CYP2C19 act 0.9 and CYP2C19 inhib 13.3.
`CCOC(=O)[C@H](CCc1ccccc1)N[C@@H](C)C(=O)N1[C@H](C(=O)O)C[C@@H]2CCC[C@@H]21` gave Cav3 T inh 0.662.
CCOC(=O)COc1ccc2cc(C(=O)OCC)c(=O)oc2c1 was read as CYP2C9 inhib 1.5, PTK2B oligo ant 0.7, CYP2C9 act 1, CYP2C19 act 1.1 and CYP2C19 inhib -5.4.
Screening CNS(=O)(=O)c1cccc(C(=O)OCC(=O)NCc2ccccc2)c1 returned CYP2C9 inhib -135.7, PTK2B oligo ant -0.14, Cav3 T inh -1.01, CYP2C9 act 2.4*, CYP2C19 act 0.9 and CYP2C19 inhib 12.9.
Screening Cc1nc2ccccc2n1CC(O)Cn1c(C(F)(F)F)nc2ccccc21 (centres undefined) returned CYP2C9 inhib 72.2*, PTK2B oligo ant 0.17, Cav3 T inh -0.498, CYP2C9 act 0.3, CYP2C19 act 0.7 and CYP2C19 inhib 33.0.
